Calls of active or inactive are those of the source. How the calls were made is not given here.
The compounds below were run against Pantothenate synthetase (Mycobacterium tuberculosis (strain ATCC 25618 / H37Rv)) (UniProt P9WIL5) (assay: Coupled enzyme confirmation of inhibitors against recombinant Mtb PanC (AID 375;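 further: 0% = full reaction with vehicle and 100% = no enzyme background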)). Conditions: coupled enzyme assay; at 10 µM, stronger effect = higher value.
Chain of Pantothenate synthetase (Mycobacterium tuberculosis (strain ATCC 25618 / H37Rv)) (P9WIL5 whole entry, looked up): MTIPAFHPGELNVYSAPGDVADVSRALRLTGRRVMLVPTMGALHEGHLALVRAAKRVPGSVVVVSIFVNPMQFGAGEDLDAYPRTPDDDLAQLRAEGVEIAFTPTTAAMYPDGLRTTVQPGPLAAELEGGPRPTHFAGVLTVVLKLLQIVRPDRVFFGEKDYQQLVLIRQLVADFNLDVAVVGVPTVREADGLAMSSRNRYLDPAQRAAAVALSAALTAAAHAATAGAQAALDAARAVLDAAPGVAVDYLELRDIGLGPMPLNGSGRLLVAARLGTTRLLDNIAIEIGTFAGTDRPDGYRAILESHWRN

SMILES	inhibition
O=C(NCCCCNC(=O)c1c(F)c(F)c(F)c(F)c1F)c1c(F)c(F)c(F)c(F)c1F	0% (inactive)
Cc1nnc(SCC(=O)N(C(C)C)C(C)C)nc1C	7% (inactive)
COc1ccc(OCC(=O)Nc2cccc3ncccc23)cc1	2% (inactive)
O=C(Nc1ccc2nc(-c3cccs3)[nH]c2c1)c1ccco1	0% (inactive)
O=S(=O)(NCCc1csc(-c2ccccc2)n1)c1ccc2c(c1)OCCO2	4% (inactive)
CC(=O)NCC(=O)N(Cc1ccco1)C1(C(=O)NC2CCCCC2)CCCCC1	0% (inactive)
NCc1ccc(S(N)(=O)=O)cc1	2% (inactive)
O=C(Nc1ccncc1)c1cccc(F)c1	6% (inactive)
Cc1nn(-c2ccccc2)c2c1C(=O)NC(=O)C(C)(C)C2	0% (inactive)
Cn1c(=O)c(C(=O)Nc2cccnc2)c(O)c2ccccc21	5% (inactive)
CCOc1ccc(-c2cc(C(=O)N3CCN(c4ccccn4)CC3)c3ccccc3n2)cc1	2% (inactive)
CC(=O)N1CCC2(CC1)CC(=O)c1cc(OCC(=O)NCc3ccco3)ccc1O2	3% (inactive)
COc1ccc2ccccc2c1CN1CCN(C)CC1	3% (inactive)
O=C(O)C1C2C=CC(C3CC23)C1C(=O)NCCc1ccccc1 (stereo not given)	6% (inactive)
COc1ccc(-c2[nH]c(-c3cccc(OC)c3)nc2SCC(=O)NCc2ccco2)cc1	1% (inactive)
CCN(CC(=O)NC(=O)NCc1ccco1)Cc1nc2ccccc2c(=O)[nH]1	0% (inactive)
Cc1ccc(N2C(=O)c3ccccc3C2O)nc1 (stereo not given)	1% (inactive)
Cn1nnnc1SCC(=O)N1CCN(c2cccc(Cl)c2)CC1	2% (inactive)
N#Cc1c(N)nc2c(c1-c1ccncc1)CCCCC2	8% (inactive)
CCN(CC)CCCN1C(=O)C(=O)/C(=C(/O)c2ccccc2)C1c1ccccn1 (stereo not given)	0% (inactive)

SMILES	inhibition
O=C1N(CCCCN2C(=O)C3(OCCO3)c3ccccc32)c2ccccc2C12OCCO2	0% (inactive)
CCOC(=O)c1ccccc1NC(=O)CSc1nccn1C	0% (inactive)
Cc1noc(/C=C/N(C)C)c1S(=O)(=O)N1CCCC(C(=O)N2CCc3ccccc32)C1 (stereo not given)	10% (inactive)
O=C(COc1ccc(Cl)cc1)NCc1nnc(SCC(=O)Nc2ccc3c(c2)OCCO3)o1	3% (inactive)
CCOC(=O)c1[nH]c2ccccc2c1NC(=O)c1ccco1	0% (inactive)
COc1ccc(-c2cc3nc(C)c(CCC(=O)NCc4ccco4)c(C)n3n2)c(OC)c1	0% (inactive)
O=C(COC(=O)c1cc(-c2ccco2)nc2ccccc12)NCc1ccc2c(c1)OCO2	0% (inactive)
CCc1cccc2c(=O)c(C(=O)NCCN3CCOCC3)c[nH]c12	10% (inactive)
COCCN(CCOC)C(=O)CCn1c(=O)oc2ccccc21	0% (inactive)
CCC(NC(C)C)C(O)c1ccc(O)c(O)c1 (stereo not given)	0% (inactive)
COC(=O)C1=C(N)OC2=C(C(=O)CCC2)C1c1cccs1 (stereo not given)	0% (inactive)
CN1CCN(CC(=O)N2c3ccccc3C(C)(c3ccccc3)CC2(C)C)CC1 (stereo not given)	0% (inactive)
CCOCC(=O)Nc1c(C(=O)Nc2ccc(OC)cc2OC)oc2ccccc12	0% (inactive)
COc1cccc(C2CC(c3c(Cl)cccc3Cl)n3nc(N)nc3N2)c1 (stereo not given)	0% (inactive)
Cc1cc(C)nc(NS(=O)(=O)c2ccc(N)cc2)n1	0% (inactive)
CC1CCC(NC(=O)C2CCN(c3cnccn3)CC2)CC1 (stereo not given)	0% (inactive)
COc1cc2c(cc1OC)CN(C(=O)COc1ccc(C)c(C)c1)CC2	1% (inactive)
COc1cc(OC)cc(C(=O)NCCN2CCOCC2)c1	0% (inactive)
CC1=C(C(=O)NCc2ccccn2)C2(CCC(C)CC2)OC1=O (stereo not given)	0% (inactive)
COc1ccc(C2CC(c3cccc(C)c3)n3ncnc3N2)cc1 (stereo not given)	0% (inactive)
